Laboratory results: ChEMBL document CHEMBL4513216, “Probing the Open Global Health Chemical Diversity Library for Multistage-Active Starting Points for Next-Generation Antimalarials” (ACS Infect Dis, 2020)
Out of some 68,000 compounds screened, about 2,700 (4%) showed an effect of 50% or more. The entries come from a sample that favours strong results as a whole.

System: Plasmodium berghei
Test: Screen against P. berghei liver stage (PbLuc), transformed with Luciferase, at 2uM
Assay type: functional, HepG2
Details: tested at 2 uM

SMILES | INHIBITION [%]
CC(=O)N1CCC(N2CCN3C(=O)N(Cc4ccccn4)C[C@H]3C2)CC1 | 37.54
COc1cccc(CC(=O)N2CCCC2c2nc(C)c(F)c(O)n2)c1 (configuration not stated) | 52.82
Cc1cc(C)n2ncc(CN3C[C@@H](O)[C@H](Oc4ccccc4)C3)c2n1 | -0.44
CCc1nccn1CCC(=O)N1CC(=O)N(c2ccccc2C)CC1C (configuration not stated) | 26.21
CC(C)c1nn(C)c(N(C)C)c1CNCCC(=O)NC1CCCC1 | -0.64
CNC(=O)NC(=O)CN1CCN(CC(F)(F)F)CC1(C)C | 21.03
Cc1n[nH]c(C)c1CNC(=O)CSCc1ccccc1Cl | 37.77
O=C(c1ccon1)N1CCCCC1c1nc2cc(F)ccc2[nH]1 (configuration not stated) | 14.79
CCc1noc(C(C)N2CCC(C(=O)Nc3cnn(CC)c3)CC2)n1 (configuration not stated) | -56.72
Cc1nccc(NCc2cncc3c2CCN(CC2CC2)C3)n1 | 25.86
CNC(=O)[C@@H]1C[C@H]2CN(C(=O)c3ccco3)C[C@H]2N1C(C)C | -11.99
CN1C[C@@H](N)C[C@H]1c1nc(-c2ccc3c(c2)OCO3)no1 | 28.2
Cn1ccnc1-c1nc(NC2CCCC2)ncc1-c1cccc(F)c1 | 14.3
O=C(Nc1ccccc1)N1C2CCC(O)(CC2)C1CN1CCOCC1 (configuration not stated) | 11.94
Cc1noc(C)c1CN1C[C@@H](C(=O)O)[C@H](c2ccccc2)C1 | -0.59
Cc1nc(C)c(C(=O)N2CCCC(n3ccnc3C)C2)s1 (configuration not stated) | 45.49
Cc1cnn(CC(C)NCc2nc(-c3cccs3)no2)c1 (configuration not stated) | -41.76
CCOCCCNC(=O)C1(C)CCC(=O)N1c1ccccc1F (configuration not stated) | 19.99
Cc1cc(C(=O)N(CC(C)C)CC(O)c2ccc(F)cc2)[nH]n1 (configuration not stated) | 51.96
Cc1cccc(CN2CCc3onc(Cn4cccc4)c3C2)n1 | 15.36
O=C(NC1CCS(=O)(=O)c2ccccc21)c1cccs1 (configuration not stated) | 79.83
O=C(CO)N1CCCC2(CCN(c3ccsc3)C2=O)C1 (configuration not stated) | 55.21
Cc1c(C(=O)NCC(C)(C)S(C)(=O)=O)cccc1-c1ccccn1 | -62.92

SMILES | INHIBITION [%]
O=C(N1CCCC1)N1CCC2(CC1)CN(c1cccnc1)C(=O)CO2 | 39.86
Cc1ccc2c(c1)C1(CCN(C(N)=O)CC1)CN2CC1CC1 | 52.12
Cn1c(-c2ccccc2Cl)nc2cc(C(=O)NCC3(CO)CC3)cnc21 | 58.53
Cc1nc(N2CCN(C(=O)C3CCCC3)CC2)c2c(n1)c(C)nn2C | -36.89
COc1c(C2CCCN2Cc2nnc(C3CC3)n2C)c(C)nn1C (configuration not stated) | 28.1
c1cnn(CC2CN(CCc3ccncc3)CCO2)c1 (configuration not stated) | 17.11
CN(C)CC(c1ccccc1)N(C)C(=O)c1cccc(NCC(=O)O)c1 (configuration not stated) | 8.26
CN(C(=O)C1CCN(Cc2cnc3ccccn23)CC1)c1ccccc1 | 4.07
O=C(NCC(=O)N1CCCC1)c1nn(-c2ccccc2F)cc1O | -8.52
COCCOCC(=O)N1CCC(O)(c2ccc3nc(C)ccc3c2)CC1 | -3.38
O=C(NCCc1nnc2n1CCC2)NCC1(c2ccccc2)CC1 | -1.32
CCNC(=O)NC(=O)CN1CCOC(c2ccc(Br)cc2)C1 (configuration not stated) | 59.94
COc1ccnc(N2CCN(C(=O)c3cscn3)CC2)n1 | 50.98
CNC(=O)C1CCCCN1C(=O)c1sc(-c2ccc(C)o2)nc1C (configuration not stated) | 16.73
CS(=O)(=O)c1cncnc1C1CCCN(C(=O)Nc2ccc(F)cc2)C1 (configuration not stated) | -0.7
CCCn1nccc1NC(=O)CN1CCc2c(nc(C(C)C)n2C)C1 | 56.12
CCc1c(C(=O)N2CCC3(CCCN(CCO)C3=O)C2)csc1C (configuration not stated) | 40.64
COc1ccc(CS(=O)(=O)CC(=O)NCc2ccccc2F)cc1F | 6.13
Cc1ccc(CNc2cnn(CC(F)F)c2)cc1C | 55.43
CC(C)(C)n1ncc2c1NC(=O)CC2c1cccc(F)c1 (configuration not stated) | -10.58
Cn1c(CC2CCS(=O)(=O)C2)nnc1SCCOc1ccccc1F (configuration not stated) | 7.08
CCc1csc(NC(=O)NCc2ccccn2)n1 | 29.32
CCCN(CCOC)C(=O)c1cc(Cn2c(C)nc3ccccc32)[nH]n1 | -8.53

SMILES | INHIBITION [%]
COc1ccc(C)cc1CN1CCN(Cc2nccn2C)C(C)C1 (configuration not stated) | 50.61
CCOCC1CCN(C(=O)C(c2cccc(F)c2)N(C)C)CC1 (configuration not stated) | -15.23
CC(=O)N1CCC2(CC1)CN(C(=O)c1ccc3c(c1)OCO3)C2 | 37.54
Cc1ncc(CNC(=O)CCc2cccs2)c(C2CCCN2C)n1 (configuration not stated) | -14.56
O=C(c1ccc2c(c1)OCCO2)N1CCCC(n2ccnc2)C1 (configuration not stated) | 78.98
CCOCC1c2c(ncn2C)CCN1C(=O)c1cnc(C)cn1 (configuration not stated) | -6.19
CCCS(=O)(=O)NCC(O)c1c(Cl)cccc1Cl (configuration not stated) | -35.21
COc1cc(I)c(Cl)cc1C(=O)N(C)C | 32.04
CN(C)C(=O)NC1COC2(CCN(Cc3ccc(Cl)c(F)c3)CC2)C1 (configuration not stated) | -8.04
Cc1nc(C2CCCN2C(=O)Cc2cccc(F)c2)nc(O)c1C (configuration not stated) | 27.81
O=C(NCCCO)Nc1cccc(Cl)c1F | -5.28
Cc1cc(CC(=O)NCC(O)c2ccc(OC(F)F)cc2)n[nH]1 (configuration not stated) | 17.94
O=C1COc2ccc(C(=O)NS(=O)(=O)c3ccccc3F)cc2N1 | 8.37
N#Cc1ccc(CN2CCN(Cc3ccncc3Cl)CC2=O)cc1 | 26.27
CCS(=O)(=O)N1CC[C@H]2C(=O)N(Cc3cccnc3)CCO[C@H]2C1 | 58.52
CC(=O)Nc1ccc(C(=O)NCCCn2cccc2)cc1 | 30.58
CCn1nc(C)c(C(C)NC(=O)c2cnc(N(C)C)nc2C)c1C (configuration not stated) | -12.22
CCCN1CCC(c2nc3ccc(NCc4cccnc4)cn3n2)CC1 | 1.42
c1ccc(O[C@H]2CO[C@@]3(CCN(Cc4ccc5c(c4)OCO5)C3)C2)nc1 | 40.83
Cc1cc(N2CCC(N(C)C(=O)c3sccc3C)CC2)nc(C)n1 | -82.24
CCOC(=O)c1cnn(C2CCN(C(=O)CC(C)(C)C)CC2)c1N | -40.25
